Results filed as inconclusive are left out. Active and inactive are the calls of the source. Calls come from the whole dose curve; as a rule, active = well fitted inhibition curve with a large enough effect; inconclusive = small, poorly fitted or top-dose-only effect; inactive = flat fitted curve, though single readings scatter.
How the values were obtained:
Experiment in all cases: Cytotoxic Profiling of Annotated Libraries Using Quantitative High-Throughput Screening (AID 1296008); note: nearly all actives have a fitted effect of over 60% in size
Details in all cases: Five cell lines viability, CellTiter-Glo ATP luminescence, 48-72 h; max response: stronger effect = lower value
CRL-7250 = normal cell line; test system: CRL-7250
Method in brief: (§1)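 Cells exposed to compounds for 48 or 72 hr at 37 degrees Celsius. Viability read as ATP-coupled luminescence with CellTiter-Glo after 10 min at room temperature.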

HEK293 = test system: HEK293
Method in brief: as §1

HaCat = test system: HaCat
Method in brief: as §1

Measured: max response
% is set by controls: 0 for no effect and ±100 for the full control effect.

CC(=O)Nc1ccc(S(=O)(=O)Nc2cc(C)on2)cc1
inactive: CRL-7250 -2.31% | HEK293 4.22% | HaCat

Cc1coc2ccccc2c1=O
inactive: CRL-7250 -0.524% | HEK293 3.92% | HaCat

Nc1cc(C(F)(F)F)ccc1S
inactive: CRL-7250 -0.153% | HEK293 -4.91% | HaCat

CN1N=C(C(N)=O)CCC1=O
inactive: all assays above

Cc1cccc(C)c1NC(=O)c1ccc(N)cc1
inactive: CRL-7250 -0.144% | HEK293 -2.32% | HaCat

Cc1cc(O)c(C)c(C)c1O
inactive: all assays above

NS(=O)(=O)c1cc(C(=O)NN2C[C@H]3[C@H]4CCC(C4)[C@H]3C2)ccc1Cl
inactive: CRL-7250 | HEK293 4.38% | HaCat

CC(=O)c1ccc(O)c(C(N)=O)c1
inactive: CRL-7250 1.65% | HEK293 | HaCat

CCOC(=O)C(=O)CCCCCCl
inactive: CRL-7250 | HEK293 -7.06% | HaCat -12.5%

CCOC(=O)O[C@]1(C(=O)OCCl)CC[C@H]2[C@@H]3CCC4=CC(=O)C=C[C@]4(C)[C@H]3[C@@H](O)C[C@@]21C
inactive: CRL-7250 | HEK293 | HaCat -4.73%

OC1(c2ccccc2)CCNCC1
inactive: CRL-7250 0.914% | HEK293 1.58% | HaCat -1.01%

CC(C)NC(=O)c1ccc(C=O)cc1
inactive: CRL-7250 -4.83% | HEK293 | HaCat

CN(C)CCN1CCN(c2cccc(Cl)c2)C1=O
inactive: CRL-7250 -6.51% | HEK293 | HaCat

CN1CC(=O)N2[C@H](c3ccc4c(c3)OCO4)c3[nH]c4ccccc4c3C[C@@H]2C1=O
inactive: CRL-7250 3.82% | HEK293 -4.29% | HaCat

Source: PubChem BioAssay (NCATS)
